Giardia FBPA inh-1: inhibitors of Giardia lamblia fructose-1,6-bisphosphate aldolase | A8B2U2 | purified Giardia FBPA | Potency, µM (doses to about 59.6 µM), without a hit: at the highest dose activity, negative = inhibition, usual class: inhibitors | 0.71% of 290,000 active; also: nearly all actives have a fitted effect of over 55% in size
Target sequence (A8B2U2 whole entry, looked up): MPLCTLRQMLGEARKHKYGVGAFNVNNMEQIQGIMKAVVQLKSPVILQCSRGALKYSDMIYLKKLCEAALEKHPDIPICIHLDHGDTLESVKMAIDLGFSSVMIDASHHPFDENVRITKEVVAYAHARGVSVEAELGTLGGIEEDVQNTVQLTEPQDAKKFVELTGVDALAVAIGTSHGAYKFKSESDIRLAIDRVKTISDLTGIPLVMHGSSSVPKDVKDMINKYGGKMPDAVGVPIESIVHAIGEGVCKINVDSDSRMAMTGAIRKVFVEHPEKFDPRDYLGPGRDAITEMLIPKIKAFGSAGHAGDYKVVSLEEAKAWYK
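Giardia FBPA (40 nM reagent) was preincubated 10 min at RT with compound (up to 57.5 uM final), then substrate plus GAPDH/TPI/NAD/arsenate coupling system with diaphorase/resazurin was added; resorufin fluorescence (525/598 nm) was read after 20 min.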
Vaccinia mCherry: vaccinia inhibition (mCherry reporter); Vaccinia virus mCherry reporter infection, fluorescence; Potency, µM (titrated, usually from 36.5 µM), for inactives: at the highest dose activity change, negative = inhibition, most hits filed as inhibitors; 0.63% of 310,000 active; AID 720579; calls by dose curve; tested in A549 cells; also: nearly all actives have a fitted effect of over 35% in size
FMDV inh: blocks foot and mouth disease virus; FMDV antiviral cell-based qHTS; Potency, µM (highest dose often 57.9 µM), for the others: at the highest dose activity change, negative = inhibition, most hits filed as inhibitors; 1.2% of 410,000 active; AID 1159524; calls by dose curve; tested in HEK293T cells; also: read-out not given here; nearly all actives have a fitted effect of over 45% in size
VACV Venus inh: vaccinia inhibition (Venus reporter). Vaccinia virus Venus reporter expression, fluorescence. Potency, µM (titrated, usually from 36.5 µM), for the others: at the highest dose activity change, negative = inhibition, most hits filed as inhibitors. 0.46% of 330,000 active; calls by dose curve; tested in A549 cells; also: nearly all actives have a fitted effect of over 30% in size
Giardia growth: blocks growth of Giardia lamblia trophozoites | shares compounds with Giardia FBPA inh-1 | Giardia lamblia trophozoite growth inhibition | Potency, µM (doses to about 57.5 µM), inactives show at the highest dose activity change, negative = inhibition, actives largely listed as inhibitors | 5% of 1,500 active | AID 2785;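 also: trophozoites exposed to compound for 48 h at 37 °C; nearly all actives have a fitted effect of over 70% in size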
Mammalian tox: mammalian cytotoxicity of Giardia aldolase inhibitor hits; shares compounds with Giardia FBPA inh-1; mammalian cell viability counter-screen, qHTS; Potency, µM (titrated, usually from 57.5 µM), for the others: at the highest dose viability change, negative = toxicity, actives largely listed as inhibitors; 4% of 1,500 active; AID 2786;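 also: Chinese hamster ovary cells used as mammalian cytotoxicity surrogate; viability measured as cellular ATP by luminescence; compound exposure lasted 48 h before reading; nearly all actives have a fitted effect of over 60% in size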
Giardia FBPA inh-2: confirmation of Giardia fructose-bisphosphate aldolase inhibitors. shares compounds with Giardia FBPA inh-1. purified Giardia aldolase enzyme activity, qHTS. Potency, µM (highest dose often 57.5 µM), for inactives: top-dose activity change, negative = inhibition, hits mostly inhibitors. 5% of 1,500 active. AID 2787; also: nearly all actives have a fitted effect of over 45% in size
Rabbit aldolase: blocks rabbit muscle aldolase in Giardia aldolase selectivity test; shares compounds with Giardia FBPA inh-1; Rabbit muscle FBPA enzyme inhibition, selectivity counter-screen; Potency, µM (series often up to 57.5 µM), without a hit: at the highest dose activity, negative = inhibition, usual class: inhibitors; 4% of 1,500 active; also: nearly all actives have a fitted effect of over 60% in size
Target sequence (P00883 whole entry, looked up): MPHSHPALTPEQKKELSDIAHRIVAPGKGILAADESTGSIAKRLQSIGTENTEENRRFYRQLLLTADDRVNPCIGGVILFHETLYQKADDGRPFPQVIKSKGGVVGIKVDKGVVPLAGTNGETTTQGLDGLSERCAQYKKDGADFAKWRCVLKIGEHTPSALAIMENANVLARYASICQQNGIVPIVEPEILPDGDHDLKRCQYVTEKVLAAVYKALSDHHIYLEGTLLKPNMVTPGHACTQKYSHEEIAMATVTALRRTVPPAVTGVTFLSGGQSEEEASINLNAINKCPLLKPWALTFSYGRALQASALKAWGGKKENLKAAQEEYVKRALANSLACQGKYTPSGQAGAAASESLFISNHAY
GAPDH counter: counter-screen for Giardia aldolase inhibitors: GAPDH coupling enzyme. shares compounds with Giardia FBPA inh-1. GAPDH coupling enzyme counterscreen, biochemical, qHTS. Potency, µM (top dose mostly 57.5 µM), without a hit: top-dose activity change, negative = inhibition, most hits filed as inhibitors. 6% of 1,500 active; also: nearly all actives have a fitted effect of over 55% in size
The depositor's hits bear a star; i = inactive; ? = inconclusive; nt = no result shown; [ ] = remark or other dose. A selection: hits, their analogues and other compounds. The true share with any hit is near 2.2%. Unless noted, calls follow the shape of the dose curve; as a rule, active = well fitted curve in the direction sought with a large enough effect; inconclusive = small, poorly fitted or top-dose-only effect, or another doubt; inactive = no such curve, though single readings can be large; an effect the other way counts as inactive or inconclusive. % is scaled to controls: 0 for no effect and ±100 for the full control effect; potency is read from the fitted curve at half-maximal effect.

SMILES	Giardia FBPA inh-1	Vaccinia mCherry	FMDV inh	VACV Venus inh	Giardia growth	Mammalian tox	Giardia FBPA inh-2	Rabbit aldolase	GAPDH counter
CC1=CC(=O)NP(=O)(Oc2ccc3ccccc3c2)N1 (configuration not stated)	16µM*	nt	-24%	-12%	?	10%	-17%	7%	12%
Cc1cc2cc(C(c3nnnn3CC3CCCO3)N3CCCc4ccccc43)c(=O)[nH]c2cc1C (configuration not stated)	4µM*	nt	-15%	nt	1%	-5%	-13%	-3%	-19%
CN(C)C(=S)SSC(=S)N(C)C	40µM*	-26%	0%	-11%	14µM*	4.5µM*	?	?	40µM*
Cc1ccc(NCc2ccncc2)c(Br)c1	?	i	6%	-10%	nt	nt	nt	nt	nt
Cc1ccc(CN2C[C@H](Sc3ccccn3)C[C@H]2C(=O)Nc2ccc3sc(C)nc3c2)cc1	nt	-8%	4%	-2%	nt	nt	nt	nt	nt
Cn1ncc(C(N)=O)c1NC(=S)NC(=O)c1ccc(Br)o1	16µM*	i	3%	-10%	-7%[10.4 µM]	-9%	1%	5%	8%
Cc1cccc(NNC(N)=S)c1	20µM*	-1%	-9%	1%	11%	11%	0%	0%	10%
CN1CCN(Cc2c(F)cccc2Cl)CC1	25µM*	nt	-4%	nt	72%	14%	-3%	-6%	?
Cc1ccsc1CN1CCc2nnc(CCNC(=O)c3ccc(F)cc3)n2CC1	nt	i	-4%	-18%	nt	nt	nt	nt	nt
CC(C)Nc1oc(-c2ccccc2)nc1-c1cccc2ccccc12	-1%	nt	nt	nt	nt	nt	nt	nt	nt
Cc1cc(C(=O)Nc2ccccc2-c2nc(CNC(=O)c3sc(C)nc3C)c(C)o2)c(C)o1	nt	-3%	1%	6%	nt	nt	nt	nt	nt
C/C(CC1CC(C)(C)OC1=O)=N\NC(N)=S (configuration not stated)	20µM*	-1%[7.34 µM]	22%	-14%[7.34 µM]	-29%	-12%	5%	5%	3%
Cc1ccc(S(=O)(=O)CC(=O)Nc2nc3c(C)cccc3s2)cc1	nt	-9%	2%	-6%	nt	nt	nt	nt	nt
CCOc1cc(/C=C2\SC(N)=NC2=O)ccc1O	7.9µM*	?	-9%	-12%	-14%[10.4 µM]	-4%	-12%	-1%	1%
COc1cccc(NC(=O)CN(C)CC(=O)Nc2ccc(C)cc2Cl)c1	14µM*	-10%	-6%	-13%	-27%	16%	-2%	5%	6%
CCN1CCN(Cc2ccc(NC(=O)c3cc(NC(=O)c4ccno4)cc(OC)c3)cc2C(F)(F)F)CC1	-4%	-5%	-13%	?	nt	nt	nt	nt	nt
Cc1[nH]c2ccccc2c1C(c1c[nH]c2ccccc12)c1c(C)[nH]c2ccccc12	nt	6%	nt	11%	nt	nt	nt	nt	nt
COCC(=O)N/N=C/c1c(C)[nH]n(-c2ccccc2)c1=O	7.1µM*	-12%	-6%	-3%	23%	-1%	-6%	-4%	2%
COC(=O)c1c(OCc2cccnc2)cc(=O)n2c1CCN(C(=O)c1cccc(N(C)C)c1)CC2	nt	-4%	9%	1%	nt	nt	nt	nt	nt
CC(=O)OC1CC2C(C)(C)C(=O)CC[C@]2(C)C2CC[C@]3(C)C(=CC(=O)OC3c3ccoc3)[C@]12C (some centres not stated)	0%	-3%	-5%	-27%	nt	nt	nt	nt	nt
CC(C)ON(C(C(=O)NO)C(C)C)S(=O)(=O)c1ccc(-c2ccccc2)cc1 (configuration not stated)	0%	nt	-12%	nt	nt	nt	nt	nt	nt
COCCn1c(-c2ccco2)csc1=Nc1cccnc1	-28%	nt	-21%	nt	nt	nt	nt	nt	nt
C=CCSc1n[nH]c(-c2cccs2)n1	13µM*	i	22%	-22%	-22%	6%	3%	-1%	3%
COC(=O)c1c(C)cc(O)c(C=O)c1O	nt	-16%	-20%	-7%	nt	nt	nt	nt	nt
COc1ccccc1NS(=O)(=O)c1cc(NC(=O)c2sccc2C)ccc1N1CCCC1	14µM*	-10%	91%	6%	-12%[10.4 µM]	-18%	?	?	?
SMILES	Giardia FBPA inh-1	Vaccinia mCherry	FMDV inh	VACV Venus inh	Giardia growth	Mammalian tox	Giardia FBPA inh-2	Rabbit aldolase	GAPDH counter
CCc1cccc(NC(=O)C2CCN(S(=O)(=O)c3cccs3)CC2)c1	-1%	i	?	-18%	nt	nt	nt	nt	nt
CC1CN(CCOCCOc2ccccc2-c2ccccc2)CC(C)O1 (configuration not stated)	11µM*	nt	-8%	nt	-8%[10.4 µM]	-1%	1%	1%	10%
COP(=S)(OC)Oc1ccc(Sc2ccc(OP(=S)(OC)OC)cc2)cc1	nt	-6%	?	-18%	nt	nt	nt	nt	nt
CC1=NOC(=O)/C1=C\c1ccc(-c2ccc(Br)cc2C(=O)O)o1	5µM*	-1%	9%	10%	-17%[38.3 µM]	-1%	-12%	-10%	-7%
Cc1cc(NCc2ccncc2)ccc1Br	22µM*	nt	10%	nt	26%	-6%	-5%	-6%	2%
CCN(CC)C(=O)CSc1nnc(-c2ccc(F)cc2)n1N	11%	nt	-6%	-10%	nt	nt	nt	nt	nt
CCN1C(=O)/C(=C\C=C2/C=CC=CN2CC)SC1=S	?	63%	-44%	144%	nt	nt	nt	nt	nt
C(=C\c1ccccc1)/CN1CCN(Cc2ccc3c(c2)OCO3)CC1	7.9µM*	-5%	-7%	-11%	-20%	7%	9%	0%	17%
CCN(CC)C(=O)CSc1n[nH]c(=S)n1N	7.1µM*	-4%	-16%	3%	-18%[38.3 µM]	-11%	-30%	-19%	-19%
Cc1ccc(C(=O)Nc2ccc(S(=O)(=O)Nc3ncccn3)cc2)cc1[N+](=O)[O-]	25µM*	nt	-15%	nt	-14%[10.4 µM]	3%	-7%	7%	-17%
CCN(CC)c1ccc(N=C2C(=O)Nc3ccccc32)cc1	-16%	-29%	-22%	-26%	-2%[38.3 µM]	-21%	0.26µM*	?	0.73µM*
c1ccc2c3c(cc(N4CCOCC4)c2c1)OC1(N2CCOCC2)CCCCC1O3 (configuration not stated)	0.56µM*	i	nt	-4%	?	-9%	7.1µM*	?	25µM*
COc1ccc(N=Cc2cc(Cc3ccccc3Cl)cc([N+](=O)[O-])c2O)cc1OC	0.56µM*	-4%	8%	-16%	2%[10.4 µM]	11%	?	-21%	-26%
CC(=O)c1ccc(F)c(-c2cc(C)cc3c2OC(CNC(=O)c2cnc4ccccn4c2=O)C3)c1 (configuration not stated)	nt	?	16%	?	nt	nt	nt	nt	nt
CCOc1ccc(C(C)=O)cc1Cc1c(O)[nH]c(=S)[nH]c1=O	22µM*	nt	-15%	nt	-16%	1%	-8%	1%	-16%
COc1ccc(COCC(O)CN2CCCC(C(F)(F)F)C2)cc1 (configuration not stated)	11µM*	nt	nt	nt	-14%	5%	1%	4%	14%
C/C(CCC1CC(C)(C)OC1=O)=N\NC(N)=S (configuration not stated)	18µM*	?	-2%	?	43%	-12%	7%	4%	6%
